FXN GAA850 act: FXN promoter activators, primary screen, cell-based, luciferase luminescence, HEK293 lucGAA850; activation, % at 6 µM; HEK293 lucGAA850 FXN promoter luciferase reporter, 24 h; percent of 10 µM SAHA response; 360,000 tested, 0.56% active;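 active = activation above the average of all compounds screened plus 3 SD, cutoff fixed separately per campaign, cut at about 7.5% in these data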;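 also: 0% = DMSO wells and 100% = 10 µM SAHA wells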
PG9 binder: binders of HIV-1 gp120 antibody PG9, primary screen, biochemical, TR-FRET; HIV-1 gp120 / PG9 antibody interaction; TR-FRET gp120-PG9 antibody binding; inhibition, % at 6.7 µM; 360,000 tested, 0.43% active; AID 624416, 2012; in the data active = inhibition above about 8.5%
SMARCA2 activ: SMARCA2 (BRM) function activators, primary screen, cell-based, luminescence, high throughput; MG213 cells, MMTV-luciferase reporter, dexamethasone, overnight; activation, % at 9.1 µM; 370,000 tested, 1% active; AID 652017, 2013; in the data active = activation above about 7.8%;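 also: 0% = vehicle wells and 100% = reference activator wells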
HSP90 inh: HSP90 inhibitors, primary screen, cell lysate, luminescence | Heat shock protein HSP 90 (rabbit reticulocyte lysate; luciferase refolding) | Rabbit reticulocyte lysate, luciferase refolding luminescence, 3 h | inhibition, % at 5.6 µM | 290,000 tested, 0.91% active | AID 1789, 2009;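 active = inhibition above the screen-wide mean plus 3 SD, computed separately per campaign, cut at about 16% in these data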;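 also: 0% = DMSO wells and 100% = 60 µM geldanamycin wells; inhibitors lower the luminescence because luciferase stays unfolded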
AI-2 QS mod: Vibrio harveyi AI-2 quorum sensing modulators, primary screen, JMH597 strain, luminescence/OD600 ratio; Vibrio harveyi JMH597 AI-2 luminescence/OD600 ratio, 9 h; stronger effect = lower value; strain lacks LuxN and CqsS sensors; 0 = neutral-control median; activity change, % at 7.5 µM; 300,000 tested, 0.4% active; in the data active = activity change below about -75%, passing the limit was not always enough;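 also: luminescence divided by OD600 gain over 9 h not by final OD600 alone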
HSF1 inhib: HSF1 inhibitors in luciferase reporter cells, primary screen, cell-based, NIH3T3, luminescence; 300,000 tested, 0.77% active; activity change, negative = inhibition, % at 7.5 µM (by protocol); AID 2098, 2009; NIH3T3-HGL HSE-luciferase, MG132-induced, luminescence 8 h; stronger effect = lower value;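 active = more than half of replicate wells show activity change below -50%, luminescence cut by over half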;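 also: luciferase reports HSF-1 transcriptional activity via heat shock element; 0% = median of DMSO wells and -100% = zero luminescence signal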
GAA30 FXN cntr: GAA30 FXN promoter activators, confirmation, counter-screen for GAA850 frataxin promoter activator project, cell-based, luminescence, HEK293, lucGAA30, triplicate | shares compounds with FXN GAA850 act | 1,900 tested, 66% active | activation, % at 6 µM | HEK293 lucGAA30 FXN promoter luciferase, 24 h; DMSO = 0%, 5 µM ipriflavone = 100%;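 active = mean activation above the mean of solvent-only control wells plus 3 SD, cut at about 22% in these data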;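 also: counterscreen of GAA850 promoter hits where activity marks nonselective or luminescence artifacts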
FXN GAA850 conf: FXN GAA850 promoter activators in reporter cells, confirmation, cell-based, luminescence, HEK293 lucGAA850, triplicate | 1,900 tested, 86% active | HEK293 lucGAA850 FXN promoter luciferase reporter, 24 h; 100% = activation by SAHA | activation, % at 6 µM | shares compounds with FXN GAA850 act;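 active = mean activation above a set limit taken from the primary screen, cut at about 8% in these data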;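 also: 0% = DMSO wells and 100% = 10 µM SAHA wells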
Starred values were filed as active, the others as inactive; ? = inconclusive; . = not tested or not shown. Sampled rows, rich in hits. Any-hit rate of the full collection: about 3.4%.

SMILES | FXN GAA850 act | PG9 binder | SMARCA2 activ | HSP90 inh | AI-2 QS mod | HSF1 inhib | GAA30 FXN cntr | FXN GAA850 conf
Cc1ccc(C)c(C2NC(=O)c3ccccc3N2)c1 (stereo not drawn) | -4.0 | 0.8 | 1.2 | -3.5 | 4.9 | -4.2 | . | .
C[C@@]12C(=O)N(c3cccc(F)c3)C(=O)N1[C@H](c1ccc(Cl)cc1)[C@@H]1C(=O)N(C3CCCCC3)C(=O)[C@@H]12 | 11.2* | -0.7 | -2.1 | . | 13.6 | 5.1 | 7.6 | 5.3
O=C(O)c1ccc(NC2=C(Cl)C(=O)c3ccccc3C2=O)cc1 | 0.8 | -1.1 | 1.5 | 6.4 | ? | ? | . | .
O=[N+]([O-])c1cc2c(ccc3occc32)o1 | . | 3.5 | 1.7 | . | . | . | . | .
CN1C(=O)/C(=C\c2ccncc2)SC1=Nc1ccccc1 | 8.4* | 0.8 | 4.1 | -0.5 | -0.7 | 5.2 | -1.0 | 7.2
Cn1nc(C(C)(C)C)cc1N1C(=O)CCC1(C)C(=O)Nc1ccc2c(c1)OCCO2 (stereo not drawn) | . | -0.6 | 0.7 | . | . | . | . | .
OCC[C@@H]1C[C@H](O)[C@@H](O)[C@]2(OCc3ccc(CO)cc32)O1 | . | 0.2 | -1.5 | . | . | . | . | .
O=C(NCc1ccco1)c1cc(-c2cccs2)on1 | 25.9* | 0.9 | -1.7 | 0.0 | -16.1 | 63.3 | 150.2* | 55.6*
CC(C)Oc1cccc(NC(=O)C2(C)CCN2C(C)C)c1 (stereo not drawn) | 1.1 | 0.5 | -3.8 | . | . | . | . | .
Cn1c2nc3ccccc3c-2nc2ccccc21 | 11.0* | -27.1 | 5.7 | . | . | . | 114.8* | 34.7*
Cn1c(CCN2CCCCC2)nc2cc([N+](=O)[O-])ccc21 | 7.7* | -2.9 | 3.5 | -0.3 | 18.9 | 13.4 | 18.4 | 17.1*
CC(=O)Nc1ncc(N=Nc2cccc(C(F)(F)F)c2)s1 | 3.4 | 1.8 | 1.5 | -0.1 | 16.8 | 18.7 | . | .
Clc1ccccc1/C=N/NC1=Nc2cccc3cccc1c23 | 9.7* | -2.2 | 7.4 | -2.8 | 14.0 | -17.0 | 83.9* | 39.4*
N#CCCN1CCN(C(=S)c2ccc(-c3cccc(Cl)c3)o2)CC1 | 8.6* | -2.3 | 4.8 | 3.2 | 0.9 | 19.5 | 74.2* | 31.1*
O=C(NCc1ccco1)c1ccc(Cn2c(=O)c3ccccc3n(Cc3cccc(F)c3)c2=O)cc1 | 8.0* | -1.5 | 0.3 | 1.5 | 17.6 | 3.4 | 4.8 | 7.3
CN(C(=O)c1cccc(NC(=O)Cc2ccc(NC(=O)C3CCN(C(=O)CCc4ccccc4)CC3)cc2)c1)C1CCCC1 | . | -0.6 | -1.0 | . | . | . | . | .
CC[C@@]12C(=O)N(c3ccc(C)cc3)C(=O)N1[C@H](c1cccc(C)c1)[C@@H]1C(=O)N(Cc3ccccc3)C(=O)[C@@H]12 | 8.4* | -0.7 | 3.2 | . | 27.4 | 2.9 | 23.1* | 12.4*
Cc1ccc(C(=O)Nc2ncc(Cc3ccc(SC(F)F)cc3)s2)cc1 | 7.6* | 1.3 | -1.4 | 2.9 | 8.9 | -8.0 | -11.5 | 37.0*
N#Cc1c(-c2ccccc2)cc(C2CC2)nc1N | 8.3* | 0.3 | 1.1 | 6.0 | 39.8 | -2.7 | 12.8 | 9.5*
C[C@@H]1Cc2cc(O)cc(O)c2C(=O)O1 | . | . | -2.3 | . | . | . | . | .
CC(C)(C)N(NC(=O)Nc1cccc(F)c1)C(=O)c1ccccc1Cl | . | . | -4.2 | . | . | . | . | .
O=C(CSc1nc2ccccc2nc1N1CCOCC1)NCc1ccc(Cl)cc1Cl | . | . | -3.5 | . | . | . | . | .

High-throughput results deposited in PubChem by several laboratories.
